In the library only some 2.3% were active in any assay of this set; here they are far more common.
Abeta yeast res – qHTS for compounds that reverse cellular toxicity of Amyloid beta (A-beta) peptide in yeast: Primary Screen | Potency, µM (doses to about 46.1 µM), usual class: activators | 0.063% of 410,000 active | yeast expressing A-beta42, growth rescue, OD600, 48 h; response scale: 0% DMSO, 100% iron-clioquinol control; note: nearly all actives have a fitted effect of over 55% in size
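Yeast A-beta toxicity model in growth medium with pinned compounds, 48 h at 30 C; growth read as absorbance at 600 nm. Normalized to FeCl3/clioquinol equimolar mix (positive) and DMSO (negative).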
uPA generation – qHTS for Inhibitors of Cell Surface uPA Generation; Potency, µM (titrated, usually from 38.3 µM), without a hit: at the highest dose activity change, negative = inhibition, usual class: inhibitors; cell surface uPA generation assay, qHTS; 0.31% of 330,000 active; active = well fitted inhibition curve with a large enough effect; inconclusive = small, poorly fitted or top-dose-only effect; inactive = no such curve, though single readings can be large or run the other way; tested in mouse RAW 264.7 cells; note: % is set by controls: 0 for no effect and ±100 for the full control effect; nearly all actives have a fitted effect of over 55% in size
TDP-43 yeast inh – qHTS of TDP-43 Inhibitors; 1.8% of 410,000 active; Potency, µM (doses to about 46.1 µM), without a hit: at the highest dose growth rescue (activation), most hits filed as activators; AID 652104, 2013; TDP-43 expressing yeast growth rescue, BacTiter-Glo, 24 h; note: % of control where 0% means no effect; nearly all actives have a fitted effect of over 50% in size
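Luminescence from BacTiter-Glo reports growth of TDP-43-expressing yeast after 24 hr at 30 deg C with compound. Cells were raffinose-pregrown to mid-log, then seeded in galactose medium at OD600=0.02.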
FUS suppressor – qHTS for Suppressors of FUS Proteinopathy: Primary screen using FUS-linked yeast assay | S. cerevisiae FUS-expressing, growth rescue, OD600, 24 h | Potency, µM (top dose mostly 76.6 µM), hits mostly activators | 0.24% of 390,000 active | AID 1347120, 2019;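 note: plate controls were DMSO vehicle for no effect and reference control for full effect; nearly all actives have a fitted effect of over 55% in size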
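Yeast FUS proteinopathy model; galactose-induced FUS (2%), starting OD 0.005. Cpds in dilution series, 24hr, 30C, 99% humidity. Abs 600 nm growth. Pos ctrl CP55940 (top 92uM final); neg ctrl DMSO.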
Chronic BCR inh – qHTS Assay to Find Inhibitors of Chronic Active B-Cell Receptor Signaling. ABC-DLBCL IkBa-CBG/CBR reporter, luminescence ratio, 4 h. Potency, µM (series often up to 46.1 µM), for the others: at the highest dose activity change, negative = inhibition, hits mostly inhibitors. 0.05% of 340,000 active. AID 493014, 2011; active = well fitted inhibition curve with a large enough effect in the signal ratio, with a control signal flat, not every such curve was filed as active; inconclusive = small, poorly fitted or top-dose-only effect, or effect the other way, or a change in a side signal; the % refers to the signal ratio;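 note: plate controls were basal doxycycline-induced cells for no effect and cells given 10 µM MG132 for full effect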
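Concentration-response series (up to 46 uM) were applied to TMD8 dual-reporter cells for 4 h at 37C with doxycycline. Green/red ratio, after filter-overlap correction, defined %Activity; red signal alone was normalised to basal cells and zero luminescence.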
aSyn rescue – qHTS of alpha-syn Inhibitors; Potency, µM (highest dose often 46.1 µM), for the others: at the top dose growth rescue (activation), actives largely listed as activators; Yeast expressing alpha-synuclein, growth rescue, BacTiter-Glo, 24 h; AID 652106, 2013; 0.14% of 370,000 active; note: % of control where 0% means no effect; nearly all actives have a fitted effect of over 65% in size
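Galactose-induced alpha-syn yeast (OD600=0.02, raffinose-pregrown) + pinned cpd, 24 hr, 30 deg C; growth by BacTiter-Glo luminescence. Growth restoration scores as activation.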
The depositor's hits bear a star; i = inactive; ? = inconclusive; nt = no result given; [ ] = another dose, or the depositor's remark. Unless noted, calls come from the whole dose curve; as a rule, active = well fitted curve in the direction sought with a large enough effect; inconclusive = small, poorly fitted or top-dose-only effect, or another doubt; inactive = no such curve, though single readings can be large; an effect the other way counts as inactive or inconclusive. Potency is the fitted concentration of half-maximal effect.

SMILES	Abeta yeast res	uPA generation	TDP-43 yeast inh	FUS suppressor	Chronic BCR inh	aSyn rescue
CCCSc1nnc(Sc2nnnn2-c2ccccc2)s1	i	-17%	18µM*	i	9.2µM*	0%
O=C(O)CCSc1nc2ccccc2n1-c1ccccc1	i	-8%	-8%	i	?	1%
CCN1C(=O)/C(=C/c2nc3ccccc3c(=O)n2-c2ccccc2)c2ccccc21	i	-4%	-22%	?	3%	-7%
CCN(Cc1nc2ccccc2c(=O)[nH]1)C(=O)c1cccc(OCc2c(C)noc2C)c1	i	15%	15%	i	10%	-1%
Cc1nnc(SCc2ccccc2Cl)c2cc3occc3n12	i	nt	35µM*	?	nt	nt
CCOc1ccccc1NC(=O)COC(=O)c1cn(CC)c2nc(C)ccc2c1=O	i	nt	35µM*	i	nt	nt
C=CCn1c(C)cc(C(=O)CSc2nc3ccccc3o2)c1C	i	-2%	22µM*	i	3%	5%
COC(=O)c1cccc(CN2C(=O)SC(Nc3ccc(Cl)cc3)C2=O)c1 (stereo unspecified)	i	nt	16µM*	i	nt	nt
CC(C)Oc1ccc(C(=O)OCC(=O)NC(=O)NC2CCCC2)cc1	?	6%	20µM*	i	0%	17%
O=CNc1ccc2c(c1)Cc1cc([N+](=O)[O-])ccc1-2	i	-9%	22µM*	i	nt	15%
C=C1C(=O)[C@]23C[C@H]1CCC2[C@]1(C)CCC[C@@](C)(C(=O)O)C1C[C@@H]3O (stereo partly specified)	i	nt	?	i	nt	?
CC1CN(C(=O)C(C)N2C(=O)c3ccccc3C2=O)CC(C)O1 (stereo unspecified)	i	nt	-23%	i	-1%	4%
CCCOc1ccc(C(=O)c2nc3c(n2O)CCCC3)cc1	i	2%	13µM*	i	?	nt
CCn1c(/C=C\c2ccccc2C)nc2ccccc2c1=O	i	?	22µM*	i	?	-5%
Cc1c(C)c2cc(Cl)c(OCC(=O)Nc3ccccn3)cc2oc1=O	i	nt	2%	i	nt	-3%
CC(C)(NS(=O)(=O)OCC(Cl)(Cl)Cl)c1ccccc1	i	2%	42%	i	21%	-1%
COc1ccc(C(=O)O/N=C(\N)c2ccccc2)cc1	i	-2%	?	i	?	-69%
c1cnc2c(c1)ccc1cccnc12	i	?	35µM*	i	-14%	-6%
Cc1noc(C)c1COc1ccccc1C(=O)N(C)Cc1ccc(C(C)(C)C)cc1	i	?	35µM*	i	?	5%
CC(=O)Nc1ccc(C2=CC(=O)C[C@H](c3ccc4c(c3)OCO4)C2)cc1	i	-9%	22µM*	i	-1%	-5%
Cc1ccc(C2=CC(=O)C[C@H](c3ccc4c(c3)OCO4)C2)cc1	i	-19%	13µM*	i	5%	8%
COc1ccc(C(=O)NCC(=O)N2CCN(c3ncccn3)CC2)cc1OC	i	-2%	21%	nt	-3%	1%
CN(Cc1nc2ccccc2c(=O)[nH]1)C(=O)c1ccccc1OCc1ccc(Cl)cc1	i	-2%	20µM*	i	-2%	13%
c1ccc2nc3c(nc2c1)[nH]c1ccccc13	i	-3%	7.1µM*	i	9%	7%
O=C(COC(=O)CCCOc1ccc(Cl)cc1Cl)NCc1ccc(F)cc1	?	-2%	16µM*	i	16%	5%
SMILES	Abeta yeast res	uPA generation	TDP-43 yeast inh	FUS suppressor	Chronic BCR inh	aSyn rescue
COc1cc2nc(C)sc2cc1SC	i	-1%	20µM*	?	?	-1%
COc1ccc2c(c1)[C@H]1[C@H](CO2)[C@H](c2ccccc2)[C@]2(C)C(=O)N[C@H](C)C(=O)N12	i	6%	17%	i	-8%	-4%
O=C(CSCc1cnn(-c2ccccc2)c1-n1cccc1)NCc1cccc(Cl)c1	i	nt	?	?	nt	nt
Fc1ccccc1CSc1nnc2ccc(-c3ccncc3)nn12	i	-3%	-14%	i	-11%	-5%
CC(C)N(C)c1ncnc2c1ncn2[C@H]1CN(Cc2cccnc2)C[C@@H](CO)O1	i	nt	20%	i	nt	-2%
Cc1nn2c(C)c(C(=O)Nc3ccccc3)cnc2c1-c1ccccc1	i	0%	?	i	?	13%
COc1cc(OC)cc(C(=O)Nc2ccc(S(=O)(=O)Nc3onc(C)c3C)cc2)c1	i	nt	-32%	i	nt	6%
CC(C)(C)c1ccc(S(=O)(=O)Nc2ccc(Cc3ccncc3)cc2)cc1	i	-2%	-15%	nt	?	-5%
CCOC(=O)Cc1csc(NC(=O)COc2ccccc2)n1	i	nt	-12%	i	?	-15%
CC(=O)Oc1ccc2c(c1)CCC1C2CCC2(C)C(OC(C)=O)CCC12 (stereo unspecified)	i	-15%	32µM*	?	nt	-16%
Cc1ccc(C)c(OCC(=O)NC2CCCCCC2)c1	i	8%	11µM*	i	2%	11%
CN(Cc1cnn(C)c1)C(=O)C1CCC(=O)N(Cc2cccc(C(F)(F)F)c2)C1 (stereo unspecified)	i	0%	1%	i	0%	-5%
COc1ccc2oc(=O)cc(CN3CCN(C(=O)c4ccccc4Br)CC3)c2c1	i	nt	4%	i	nt	nt
CC(C)CCN1C(=O)c2ccc(C(=O)OCC(=O)N(CC(C)C)C3CCS(=O)(=O)C3)cc2C1=O (stereo unspecified)	i	-6%	-12%	32µM*	?	-4%
CC(C)(C)c1ccc(C(=O)O/N=C(\N)c2ccccc2)cc1	i	13%	3.2µM*	i	?	-49%
CC1(C)c2ssc(=S)c2-c2ccccc2N1C(=O)CSC1=NCCS1	i	5%	35µM*	i	3%	14%
COc1ccc(-n2nc3cc(C)c(NC(=O)c4cccnc4)cc3n2)cc1	i	6%	-1%	i	?	-2%
COc1cc(C(=O)NCC(=O)OCC(=O)c2cccc3ccccc23)cc(OC)c1OC	i	2%	8%	13µM*	-1%	0%
CC(C)(C)c1ccc(C(=O)Nc2cccnc2)cc1	i	?	14µM*	i	-4%	-4%
O=C(CSc1ccc(Cl)cc1)N/N=C/c1ccc([N+](=O)[O-])o1	i	?	13µM*	i	8%	1%

From PubChem
